This is part of a sample that, as a whole, favours compounds with a hit. Of some 83,000 tested, about 20% had one in any assay.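 Plates (96-well) were seeded with cells, treated with compound at one concentration, and incubated for 48 hours before percent growth was determined.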 Unmarked numbers belong to inactive results. The source made the active and inactive calls. Rule for the calls: active = growth percent below 10; inactive = the rest.
Columns and labels:
Assay in all cases: NCI-60 one-dose screen, 48 h (100 = growth as untreated, 0 = no growth, -100 = all killed)
Conditions in all cases: 10 µM unless noted
NCI-H23 lung = test system: NCI-H23 lung
NCI-H226 lung = test system: NCI-H226 lung
NCI-H322M lung = test system: NCI-H322M lung
HOP-62 NSCLC = test system: HOP-62 NSCLC
NCI-H460 lung = test system: NCI-H460 lung
HOP-92 NSCLC = test system: HOP-92 NSCLC
NCI-H522 lung = test system: NCI-H522 lung
A549/ATCC NSCLC = test system: A549/ATCC NSCLC
786-0 renal = test system: 786-0 renal
COLO 205 colon = test system: COLO 205 colon
DU-145 prostate = test system: DU-145 prostate
K-562 leukemia = test system: K-562 leukemia
MALME-3M melanoma = test system: MALME-3M melanoma
MDA-MB-231 breast = test system: MDA-MB-231 breast
RXF 393 renal = test system: RXF 393 renal
SF-268 CNS = test system: SF-268 CNS
SF-295 CNS = test system: SF-295 CNS
SF-539 CNS = test system: SF-539 CNS
UACC-257 melanoma = test system: UACC-257 melanoma
M14 melanoma = test system: M14 melanoma

SMILES	growth (NCI-H23 lung)	growth (NCI-H226 lung)	growth (NCI-H322M lung)	growth (HOP-62 NSCLC)	growth (NCI-H460 lung)	growth (HOP-92 NSCLC)	growth (NCI-H522 lung)	growth (A549/ATCC NSCLC)	growth (786-0 renal)	growth (COLO 205 colon)	growth (DU-145 prostate)	growth (K-562 leukemia)	growth (MALME-3M melanoma)	growth (MDA-MB-231 breast)	growth (RXF 393 renal)	growth (SF-268 CNS)	growth (SF-295 CNS)	growth (SF-539 CNS)	growth (UACC-257 melanoma)	growth (M14 melanoma)
C=CC12CCN(CC1)C(C(O)c1ccnc3ccc(OC)cc13)C2 (stereo not given)	100%	89.3%	93.2%	97.5%	89%	75.2%	89%	76.1%	79%	-91.5% (active)	107%	17.6%	26.2%	51.2%	45.9%	83.7%	72.3%	89.8%	52.4%	72.3%
COC(=O)[C@@]1(O)C[C@H]2O[C@]1(C)n1c3ccccc3c3c4c(c5c6ccccc6n2c5c31)C(=O)NC4	-43% (active)	-63.1% (active)	-33.6% (active)	-59.3% (active)	-72.8% (active)	-44.3% (active)	-59.2% (active)	-39.7% (active)	-89.5% (active)	-66.6% (active)	-10.9% (active)	0.0974% (active)	-81% (active)	-49.1% (active)	-93.9% (active)	-28.8% (active)	-93.4% (active)	-88% (active)	-47.2% (active)	-67.5% (active)
CO[C@H]1CC[C@@]2(C)C(=CC[C@@H]3[C@@H]2CC[C@]2(C)C(=O)C(=O)C[C@@H]32)C1	99.5%	96.1%	120%	106%	102%	83.7%	98%	111%	107%	118%	116%	101%	111%	103%	26.3%	103%	110%	104%	120%	102%
O=c1[nH]cc(N(CCCl)CCCl)c(=O)[nH]1	54.2%	76.5%	96.6%	103%	31.8%	2.65% (active)	53.8%	77.5%	44.9%	81%	52.4%	83%	62.5%	95.2%	68.6%	52%	49.6%	46.2%	62%	73.5%
COc1ccc(C2=N[C@@H](Cc3ccccc3)C(=O)Nc3ccsc32)cc1	53.7%	76.3%	89.8%	66%	51.7%	61.4%	-13.4% (active)	43.2%	66.6%	35.6%	71.3%	16.2%	48.6%	55.9%	34.3%	55.1%	37%	44.9%	44%	20.7%
CC(=O)O[C@H](C[C@H](C(C)C)N(C)C(=O)[C@@H](NC(=O)[C@H]1CCCCN1C)C(C)C)c1nc(C(=O)NC2CCC(C(=O)O)CC2)cs1 (stereo not given in full)	64.8%	90.6%	72.4%	47.1%	26.7%	38%	-6.59% (active)	57.8%	46%	32.6%	41.1%	22.8%	61.8%	64.1%	44.1%	48.2%	35.1%	27.5%	50%	41.5%
CC[CH2][Sn]([Cl])([Cl])[CH2]CC	76.9%	86.4%	131%	82.4%	107%	110%	-87.2% (active)	99.3%	73.8%	44.2%	106%	30.6%	21%	81.6%	51.1%	83.2%	96.1%	80.4%	67%	83.4%
CCCOC(=O)N[C@H]1CCc2c(Br)c(OC)c(OC)c(OC)c2-c2ccc(SC)c(=O)cc21	26.9%	15.4%	34.6%	41.1%	-18.1% (active)	-3.98% (active)	8.5% (active)	18.2%	1.42% (active)	-31.9% (active)	-15.7% (active)	10.1%	38.4%	-13.4% (active)	13.8%	17.8%	5.54% (active)	0.697% (active)	64.5%	-26.3% (active)
CC(=O)OC1C(OC/C2=C/C3[C@@H](C(C)C)CC=C(C)[C@@H]3CC(OC(=O)/C=C/c3cn(C)cn3)[C@]3(C)C=C[C@@]2(O)O3)OCC(O)C1O (stereo not given in full)	18.2%	63.5%	17.4%	8.78% (active)	9.03% (active)	35.3%	0.4% (active)	27.9%	15.9%	-24.9% (active)	-10.2% (active)	15.7%	48.4%	41.8%	-20.6% (active)	45.1%	-3.4% (active)	11.9%	60.7%	-35.7% (active)
CNC(=O)Oc1ccc2c(c1)OCO2	103%	103%	107%	102%	106%	108%	103%	100%	107%	103%	108%	90.1%	104%	101%	113%	102%	101%	102%	102%	107%
C[C@@]1(CCCCCCCCCc2ccc(O)cc2)C[C@]2(C)OC(=O)C[C@@H]2OO1	99.4%	102%	105%	104%	108%	82.7%	90%	99.4%	80.2%	124%	130%	70%	105%	105%	120%	123%	91.9%	139%	102%	99.8%
CCC[CH2][Sn]([CH2]CCC)([CH2]CCC)[O]c1ccc(Cl)cc1Cl	-87.2% (active)	-86.5% (active)	-80.1% (active)	-91.7% (active)	-84.8% (active)	-84.9% (active)	-90.1% (active)	-82% (active)	-93.8% (active)	-75.2% (active)	-99.4% (active)	-65% (active)	-61.5% (active)	-78.2% (active)	-96.2% (active)	-91% (active)	-37% (active)	-83.4% (active)	-88.8% (active)	-83.9% (active)
CC1=C(CN)C2=C(C)C3(CC3)[C@@](C)(O)C(=O)C2=C1	68.2%	91.8%	91.6%	88.2%	66.1%	115%	87.9%	93.5%	99%	85.1%	48.5%	111%	96.2%	95.2%	91.6%	72.1%	78.9%	94.8%	87.2%	96.1%
O=C(CCCCCNC1=CC(=O)c2ccccc2C1=O)NCCC[Te]c1ccccc1	-12.9% (active)	-54.6% (active)	-8.86% (active)	-51% (active)	-45.3% (active)	-32.4% (active)	-18.5% (active)	-45.4% (active)	-48.5% (active)	-57% (active)	-11.6% (active)	32.7%	-52.3% (active)	-39.8% (active)	13.8%	-26.7% (active)	-32.5% (active)	-49.7% (active)	2.91% (active)	-37.6% (active)
Clc1ccc(CO/N=C(\Cn2ccnc2)c2ccc(Cl)cc2Cl)c(Cl)c1	-16.5% (active)	-8.01% (active)	21.6%	107%	-32.5% (active)	-31.9% (active)	-45.2% (active)	7.85% (active)	-45.3% (active)	105%	21%	1.68% (active)	-50.8% (active)	-11.5% (active)	-59.8% (active)	11.6%	-13.3% (active)	-55.1% (active)	6.73% (active)	-17.4% (active)

Source: PubChem BioAssay (NCI)
